The source of these data is PubChem BioAssay (NCATS).

Structures are written as SMILES. A number with no mark means an inactive call. Results filed as inconclusive are left out. The source made the active and inactive calls. Unless noted, calls follow the shape of the dose curve; as a rule, active = well fitted curve in the direction sought with a large enough effect; inconclusive = small, poorly fitted or top-dose-only effect, or another doubt; inactive = no such curve, though single readings can be large; an effect the other way counts as inactive or inconclusive.

Assay [1] can be described thus: Stat Signaling Pathway (AID 446; active = well fitted curve in either direction with a large enough effect, not every such curve was filed as active;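 also: ME-180 cervical cancer cells given 40 pM IL-6 alongside compound; SIE-controlled beta-lactamase reporter measured as 460/530 nm FRET emission ratio; % is scaled to controls: 0 for no effect and ±100 for the full control effect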). Summed up: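 ME-180 cells carrying a SIE-driven beta-lactamase reporter are stimulated with 40 pM IL-6 for 5 h at 37C in the presence of compound. The 460/530 nm FRET substrate ratio is read after 2.5 h at RT. Data are normalised to 300 pM IL-6 and to 125 nM JAK inhibitor controls.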
Assay [2] concerns the target Glucocorticoid receptor (Homo sapiens) (UniProt P04150). As to the kind of experiment: GR-GFP Redistribution (AID 450;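 active = compounds whose dose series gives a full or clear partial fitted curve of increased nuclear translocation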; also: potency is read from the fitted curve at half-maximal effect). Conditions: U2OS GR-GFP nuclear translocation, laser cytometry, 2 h.
In assay [3] the target is Luciferin 4-monooxygenase (Photinus pyralis) (UniProt P08659). As to the kind of experiment: Biochemical firefly luciferase enzyme assay for NPC (AID 624030).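 Also: purified P. pyralis luciferase at 10 nM with luciferin and ATP substrate; series mostly up to about 59 µM; 0% = DMSO and -100% = full luciferase inhibition by PTC124 control; nearly all actives have a fitted effect of over 70% in size.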 Summed up: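 Purified P. pyralis luciferase at 10 nM in 50 mM Tris Acetate (final), luminescence read within 5 minutes of enzyme addition to compounds. Activity normalised to PTC124 versus DMSO; concentration-response curves classed by r2, magnitude and activity.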

Assay [4] concerns the target Cytochrome P450 2C9 (Homo sapiens) (UniProt P11712). As to the kind of experiment: Cytochrome P450 family 2 subfamily C member 9 (CYP2C9) small molecule antagonists: luciferase biochemical (cell-free) qHTS assay (AID 1645842; active = well fitted curve in the direction sought with a large enough effect in the repeat runs; an effect the other way counts as inactive or inconclusive; also: nearly all actives have a fitted effect of over 55% in size; also: potency is read from the fitted curve at half-maximal effect). Summed up:
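Luminescence, after 20 min with luciferin detection reagent, reflected CYP2C9 turnover during a 1 h NADPH-driven reaction at 37C. Enzyme-substrate mix contained 0.4% bovine serum albumin and was preincubated with compound 10 min at room temperature.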

For assay [5], the target named is Glutathione peroxidase 1 (Homo sapiens) (UniProt P07203). As to the kind of experiment: Primary qHTS Assay for Inhibitors of Recombinant Selenoprotein Glutathione Peroxidase 1 (GPX1) (AID 1845191). Also: nearly all actives have a fitted effect of over 65% in size. Summed up: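 GR-coupled assay: compounds preincubated 30 min at room temperature with GPX1, then reaction started with CHP; final 10 nM GPX1, 1 mM GSH, 0.5 mM CHP, 0.5 mM NADPH, 100 nM GR, 0.01% BSA, pH 7.5 Tris buffer. NADPH fluorescence (340/450 nm) read at 0 and 15 min.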
In general terms: In qHTS, concentration-response curves come from the screen itself.

The target of assay [6] is Phospholipid hydroperoxide glutathione peroxidase GPX4 (Homo sapiens) (UniProt P36969). As to the kind of experiment: Primary qHTS Assay for Inhibitors of Recombinant Selenoprotein Glutathione Peroxidase 4 (GPX4) (AID 1845192). Also: nearly all actives have a fitted effect of over 65% in size. Summed up: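 GR-coupled assay: recombinant GPX4 preincubated 30 min with compound at room temperature; final 200 nM GPX4, 1 mM GSH, 0.5 mM cumene hydroperoxide, 0.5 mM NADPH, 100 nM GR, 0.01% BSA, pH 7.5 Tris. NADPH fluorescence (340/450 nm) read at 0 and 15 min.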

Assay [7] has as its target N-terminal Xaa-Pro-Lys N-methyltransferase 1 (Homo sapiens) (UniProt Q9BV86). As to the kind of experiment: Confirmatory qHTS for Inhibitors of N-terminal methyltransferase 1 (NTMT1): MTaseGlo Assay (AID 1645874). Also: potency is read from the fitted curve at half-maximal effect; nearly all actives have a fitted effect of over 65% in size. Summed up:
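NTMT1 (125 nM) preincubated 15 min with compound and 100 uM SAM, then 1 uM SPKRIA peptide added for 30 min at room temperature. SAH detected by MTase-Glo luminescence; normalized to no-enzyme and DMSO controls, fitted to 4-parameter Hill.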

Assay [8] can be described thus: HepG2 viability counterscreen (readout 2: ATP content) against the NCATS DSHEA and TCM libraries (AID 1794840).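 Also: HepG2 cells exposed to substances for about 24 h; 0% is about no effect.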 Summed up:
(§1)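 HepG2 cells (1,000 cells/well) attached ~4 h, then treated ~24 h at 37C with substances. Protease activity read by GF-AFC (25 uM final, 30 min, Ex/Em 380/510 nm); ATP content then by CellTiter-Glo luminescence.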

Assay [9] in a line: HepG2 viability counterscreen (readout 1: protease activity) against the NCATS DSHEA and TCM libraries (AID 1794841).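 Also: cells exposed to compounds for about 24 h before the protease read; 0% is about no effect.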 Summed up: as §1
The target of assay [10] is Cytochrome P450 3A4 (Homo sapiens) (UniProt P08684). The experiment in a line: qHTS for inhibitors of CYP3A4 against the NCATS DSHEA and TCM libraries (AID 1919971).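 Also: % is scaled to controls: 0 for no effect and ±100 for the full control effect; inhibition lowers luminescence from luciferin made by CYP3A4.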 Summed up: (§2)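 Read-out is luminescence after P450-Glo detection (30 min, RT). Before that: 15 min compound–enzyme preincubation, then 30-45 min reaction with 1x NADPH regeneration solution, substrate concentration isoform-specific.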

Assay [11] concerns the target Cytochrome P450 2D6 (Homo sapiens) (UniProt P10635). The experiment in a line: qHTS for inhibitors of CYP2D6 against the NCATS DSHEA and TCM libraries (AID 1919972). Also: % is scaled to controls: 0 for no effect and ±100 for the full control effect. Summed up: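 Luminescent P450-Glo read-out of CYP2D6 turnover of a luciferin substrate after NADPH-driven reaction of 30-45 min at room temperature. Compounds were first preincubated 15 min with enzyme at titrated concentrations; quinidine was the intraplate control.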

Assay [12] has as its target Cytochrome P450 2C9 (Homo sapiens) (UniProt P11712). As to the kind of experiment: qHTS for inhibitors of CYP2C9 against the NCATS DSHEA and TCM libraries (AID 1919973).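 Also: luminogenic pro-luciferin CYP2C9 substrate turned into luciferin with NADPH regeneration; series mostly up to about 34 µM; % is scaled to controls: 0 for no effect and ±100 for the full control effect.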 Summed up:
as §2

Assay [13] deals with Cytochrome P450 2C19 (Homo sapiens) (UniProt P33261). As to the kind of experiment: qHTS for inhibitors of CYP2C19 against the NCATS DSHEA and TCM libraries (AID 1919974).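 Also: luminescence from luciferin released by CYP2C19 oxidation of a pro-luciferin substrate; % is scaled to controls: 0 for no effect and ±100 for the full control effect.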 Summed up:
as §2

A short description of assay [14]: KB-3-1 P-gp reporter qHTS against the NCATS DSHEA and TCM libraries (AID 1919975). Also: 0% is about no effect. Summed up: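 Parental KB-3-1 human cervical adenocarcinoma cells (500 cells/well, DMEM + 10% FBS) were treated with substances for ~72 h at 37C; viability was read by CellTiter-Glo luminescence.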
Assay [15] has as its target Cytochrome P450 1A2 (Homo sapiens) (UniProt P05177). As to the kind of experiment: qHTS for inhibitors of CYPIA2 against the NCATS DSHEA and TCM libraries (AID 1919976). Summed up: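 CYP1A2 + luciferin substrate, 100 mM KPO4-type buffer; cmpd 15 min RT; 1x NADPH regen, 30-45 min RT dark; detection reagent 30 min RT; luminescence. Minus-enzyme wells as background; furafylline intraplate control.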

Assay [16] can be described thus: qHTS Counterscreen for compound interference against the NCATS DSHEA and TCM libraries (AID 1919978). Also: % of control where 0% means no effect. To be noted: firefly luciferase detection reagent interference, luminescence. Summed up: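 D-luciferin (1 uM final) or 100 mM potassium phosphate buffer alone was preincubated 15 min at RT with compounds (19.5 nM to 39.8 uM final). Luciferin detection reagent was then added and luminescence read after 30 min at RT.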

Assay [17] can be described thus: Dual reporter qHTS for agonist of Pregnane X Receptor (hPXR) against the NCATS DSHEA and TCM libraries: Fluorescence readout (AID 1920058). Also: 0% is about no effect. Summed up: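 HepG2 hPXR-Luc, 2000 cells/well, 5 h attach; cpds ~24 h, 37 °C/5% CO2; CellTiter-Fluor 1 h; fluor. Ex/Em 405/540 nm = viability.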
Assay [18] has as its target Nuclear receptor subfamily 1 group I member 2 (Homo sapiens) (UniProt O75469). The experiment in a line: Dual reporter qHTS for agonist of Pregnane X Receptor (hPXR) against the NCATS DSHEA and TCM libraries: Luminescence readout (AID 1920059). Also: 0% is about no effect. Summed up: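 hPXR-Luc HepG2 cells, 2000/well in 5% charcoal-stripped FBS medium, attached 5 h, then exposed 24 h at 37C to compounds. Viability by CellTiter-Fluor, then luciferase luminescence with ONE-Glo.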

For assay [19] the target is unchanged. As to the kind of experiment: Dual reporter qHTS for antagonist of Pregnane X Receptor (hPXR) against the NCATS DSHEA and TCM libraries: Luminescence Readout (AID 1920060).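 Also: HepG2 cells carrying hPXR luciferase reporter stimulated with rifampicin at 2 µM; 0% is about no effect.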 Summed up:
(§3)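 hPXR-Luc HepG2 cells exposed 24 h at 37 C to compounds with 2 uM rifampicin in antagonist mode; luciferase luminescence measured by ONE-Glo, with CellTiter-Fluor viability read beforehand.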

Assay [20] is described as follows: Dual reporter qHTS for antagonist of Pregnane X Receptor (hPXR) against the NCATS DSHEA and TCM libraries: Fluorescence Readout (AID 1920061). Also: 0% is about no effect. Summed up: as §3

Chain of Cytochrome P450 2C9 (Homo sapiens) (P11712 whole entry, looked up): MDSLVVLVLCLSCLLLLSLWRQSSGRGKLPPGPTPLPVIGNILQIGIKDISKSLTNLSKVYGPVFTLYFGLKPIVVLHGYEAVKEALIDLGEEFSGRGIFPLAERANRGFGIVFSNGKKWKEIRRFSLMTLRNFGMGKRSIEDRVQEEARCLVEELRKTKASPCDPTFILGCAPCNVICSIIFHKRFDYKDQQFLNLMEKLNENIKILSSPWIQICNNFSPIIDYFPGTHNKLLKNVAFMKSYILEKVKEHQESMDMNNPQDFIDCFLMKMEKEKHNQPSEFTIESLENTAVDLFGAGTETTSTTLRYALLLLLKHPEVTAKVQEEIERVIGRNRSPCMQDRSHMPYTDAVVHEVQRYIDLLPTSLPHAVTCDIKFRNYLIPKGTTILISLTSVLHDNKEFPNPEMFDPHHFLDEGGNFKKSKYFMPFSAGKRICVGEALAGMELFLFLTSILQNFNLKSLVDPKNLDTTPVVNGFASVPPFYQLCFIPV
Chain of Phospholipid hydroperoxide glutathione peroxidase GPX4 (Homo sapiens) (P36969 whole entry, looked up): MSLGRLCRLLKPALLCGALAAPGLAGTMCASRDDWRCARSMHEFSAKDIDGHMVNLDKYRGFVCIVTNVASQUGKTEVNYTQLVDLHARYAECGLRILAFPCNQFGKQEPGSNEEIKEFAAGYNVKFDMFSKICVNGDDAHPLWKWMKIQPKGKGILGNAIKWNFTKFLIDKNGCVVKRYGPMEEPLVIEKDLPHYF
Chain of N-terminal Xaa-Pro-Lys N-methyltransferase 1 (Homo sapiens) (Q9BV86 whole entry, looked up): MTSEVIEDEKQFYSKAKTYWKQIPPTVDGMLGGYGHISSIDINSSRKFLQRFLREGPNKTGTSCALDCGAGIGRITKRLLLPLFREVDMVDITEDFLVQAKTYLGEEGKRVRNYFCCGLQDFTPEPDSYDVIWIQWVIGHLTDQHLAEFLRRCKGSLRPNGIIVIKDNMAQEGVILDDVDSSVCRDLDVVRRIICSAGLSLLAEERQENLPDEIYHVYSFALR
Chain of Nuclear receptor subfamily 1 group I member 2 (Homo sapiens) (O75469 whole entry, looked up): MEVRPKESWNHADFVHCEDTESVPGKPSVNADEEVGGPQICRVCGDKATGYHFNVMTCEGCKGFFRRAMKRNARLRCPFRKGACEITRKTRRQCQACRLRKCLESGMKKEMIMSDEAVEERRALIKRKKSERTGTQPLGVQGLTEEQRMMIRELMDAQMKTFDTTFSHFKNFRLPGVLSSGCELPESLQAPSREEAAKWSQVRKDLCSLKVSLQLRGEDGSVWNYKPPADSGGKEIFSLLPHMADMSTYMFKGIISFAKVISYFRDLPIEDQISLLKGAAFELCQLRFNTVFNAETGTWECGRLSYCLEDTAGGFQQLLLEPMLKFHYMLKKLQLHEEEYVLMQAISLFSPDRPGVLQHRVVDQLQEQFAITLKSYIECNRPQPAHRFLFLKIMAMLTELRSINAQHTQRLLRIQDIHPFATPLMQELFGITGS
Chain of Glutathione peroxidase 1 (Homo sapiens) (P07203 whole entry, looked up): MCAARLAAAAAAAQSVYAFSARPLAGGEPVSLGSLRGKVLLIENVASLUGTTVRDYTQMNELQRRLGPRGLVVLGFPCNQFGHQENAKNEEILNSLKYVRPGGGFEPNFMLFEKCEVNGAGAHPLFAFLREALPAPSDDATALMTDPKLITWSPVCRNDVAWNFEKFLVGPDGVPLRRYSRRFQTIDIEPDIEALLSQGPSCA
Chain of Cytochrome P450 2C19 (Homo sapiens) (P33261 whole entry, looked up): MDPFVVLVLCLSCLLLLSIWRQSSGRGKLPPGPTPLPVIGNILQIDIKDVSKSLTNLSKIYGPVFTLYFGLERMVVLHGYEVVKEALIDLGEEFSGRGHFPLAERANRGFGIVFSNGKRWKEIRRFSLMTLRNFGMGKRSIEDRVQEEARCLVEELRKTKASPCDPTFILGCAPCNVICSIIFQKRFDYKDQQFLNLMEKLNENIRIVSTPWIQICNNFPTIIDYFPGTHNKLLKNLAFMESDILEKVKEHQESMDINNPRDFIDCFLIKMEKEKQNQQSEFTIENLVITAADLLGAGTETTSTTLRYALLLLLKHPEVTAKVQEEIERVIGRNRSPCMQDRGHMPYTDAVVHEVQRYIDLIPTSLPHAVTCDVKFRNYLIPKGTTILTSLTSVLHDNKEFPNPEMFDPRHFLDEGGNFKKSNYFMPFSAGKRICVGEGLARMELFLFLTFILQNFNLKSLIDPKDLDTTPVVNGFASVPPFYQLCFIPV
Chain of Luciferin 4-monooxygenase (Photinus pyralis) (P08659 whole entry, looked up): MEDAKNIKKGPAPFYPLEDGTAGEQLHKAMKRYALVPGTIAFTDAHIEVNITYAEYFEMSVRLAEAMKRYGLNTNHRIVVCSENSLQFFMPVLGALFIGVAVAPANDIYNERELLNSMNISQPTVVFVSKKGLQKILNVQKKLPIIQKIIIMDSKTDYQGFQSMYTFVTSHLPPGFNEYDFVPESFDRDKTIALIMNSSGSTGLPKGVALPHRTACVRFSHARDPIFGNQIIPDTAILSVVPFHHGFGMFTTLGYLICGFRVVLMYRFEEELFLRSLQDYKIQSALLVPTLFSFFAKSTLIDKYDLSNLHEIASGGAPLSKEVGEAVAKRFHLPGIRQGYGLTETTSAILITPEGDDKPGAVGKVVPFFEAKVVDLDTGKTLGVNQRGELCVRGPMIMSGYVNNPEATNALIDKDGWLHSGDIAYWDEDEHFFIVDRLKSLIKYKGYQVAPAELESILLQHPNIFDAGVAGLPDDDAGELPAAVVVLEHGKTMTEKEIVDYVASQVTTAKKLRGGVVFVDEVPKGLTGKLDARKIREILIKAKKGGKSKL
Chain of Cytochrome P450 2D6 (Homo sapiens) (P10635 whole entry, looked up): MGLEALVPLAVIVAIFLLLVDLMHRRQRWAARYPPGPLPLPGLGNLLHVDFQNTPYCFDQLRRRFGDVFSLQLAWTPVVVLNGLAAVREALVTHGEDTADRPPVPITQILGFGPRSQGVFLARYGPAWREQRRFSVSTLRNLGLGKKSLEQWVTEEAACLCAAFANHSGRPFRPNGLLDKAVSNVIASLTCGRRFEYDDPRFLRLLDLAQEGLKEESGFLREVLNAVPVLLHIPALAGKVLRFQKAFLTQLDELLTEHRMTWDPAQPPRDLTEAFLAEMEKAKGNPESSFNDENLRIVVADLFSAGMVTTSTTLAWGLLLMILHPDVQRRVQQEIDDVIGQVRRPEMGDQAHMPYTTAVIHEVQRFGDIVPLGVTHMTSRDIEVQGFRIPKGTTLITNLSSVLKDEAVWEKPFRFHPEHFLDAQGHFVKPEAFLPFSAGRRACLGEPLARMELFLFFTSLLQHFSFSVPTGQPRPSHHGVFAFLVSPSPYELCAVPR
Chain of Cytochrome P450 3A4 (Homo sapiens) (P08684 whole entry, looked up, canonical isoform): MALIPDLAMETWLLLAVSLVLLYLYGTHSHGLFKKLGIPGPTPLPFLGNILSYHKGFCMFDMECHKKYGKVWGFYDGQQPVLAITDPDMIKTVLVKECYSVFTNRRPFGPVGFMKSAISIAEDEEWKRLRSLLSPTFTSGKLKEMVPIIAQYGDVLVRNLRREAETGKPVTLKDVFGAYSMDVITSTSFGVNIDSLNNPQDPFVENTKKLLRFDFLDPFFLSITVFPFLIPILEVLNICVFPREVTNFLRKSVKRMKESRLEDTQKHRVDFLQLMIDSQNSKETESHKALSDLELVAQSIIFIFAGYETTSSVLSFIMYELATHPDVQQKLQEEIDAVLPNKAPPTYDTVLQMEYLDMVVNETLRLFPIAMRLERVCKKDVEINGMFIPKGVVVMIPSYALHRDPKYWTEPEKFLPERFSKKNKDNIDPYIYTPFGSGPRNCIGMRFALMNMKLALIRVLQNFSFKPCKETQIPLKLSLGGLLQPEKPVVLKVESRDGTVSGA
Chain of Glucocorticoid receptor (Homo sapiens) (P04150 whole entry, looked up): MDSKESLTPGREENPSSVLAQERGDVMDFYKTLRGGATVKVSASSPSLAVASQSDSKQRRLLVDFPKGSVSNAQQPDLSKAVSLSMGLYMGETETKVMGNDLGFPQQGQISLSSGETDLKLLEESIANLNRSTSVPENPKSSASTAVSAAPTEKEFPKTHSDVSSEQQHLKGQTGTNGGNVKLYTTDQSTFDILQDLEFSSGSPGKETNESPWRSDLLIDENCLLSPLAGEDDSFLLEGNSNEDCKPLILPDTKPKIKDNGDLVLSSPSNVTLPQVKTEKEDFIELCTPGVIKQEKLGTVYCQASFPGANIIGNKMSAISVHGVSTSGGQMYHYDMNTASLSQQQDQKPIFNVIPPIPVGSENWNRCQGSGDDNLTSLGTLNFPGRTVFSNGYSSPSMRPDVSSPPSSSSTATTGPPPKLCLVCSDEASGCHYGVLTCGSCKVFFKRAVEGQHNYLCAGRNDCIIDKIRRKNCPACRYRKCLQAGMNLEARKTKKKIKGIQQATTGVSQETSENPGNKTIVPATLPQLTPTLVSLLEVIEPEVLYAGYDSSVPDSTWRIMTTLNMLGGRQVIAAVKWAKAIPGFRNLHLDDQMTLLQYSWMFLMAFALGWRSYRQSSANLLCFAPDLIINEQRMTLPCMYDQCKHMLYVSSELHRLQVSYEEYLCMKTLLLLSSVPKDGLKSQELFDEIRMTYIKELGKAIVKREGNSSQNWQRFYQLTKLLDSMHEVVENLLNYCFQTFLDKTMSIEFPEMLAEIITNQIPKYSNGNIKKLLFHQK
Chain of Cytochrome P450 1A2 (Homo sapiens) (P05177 whole entry, looked up): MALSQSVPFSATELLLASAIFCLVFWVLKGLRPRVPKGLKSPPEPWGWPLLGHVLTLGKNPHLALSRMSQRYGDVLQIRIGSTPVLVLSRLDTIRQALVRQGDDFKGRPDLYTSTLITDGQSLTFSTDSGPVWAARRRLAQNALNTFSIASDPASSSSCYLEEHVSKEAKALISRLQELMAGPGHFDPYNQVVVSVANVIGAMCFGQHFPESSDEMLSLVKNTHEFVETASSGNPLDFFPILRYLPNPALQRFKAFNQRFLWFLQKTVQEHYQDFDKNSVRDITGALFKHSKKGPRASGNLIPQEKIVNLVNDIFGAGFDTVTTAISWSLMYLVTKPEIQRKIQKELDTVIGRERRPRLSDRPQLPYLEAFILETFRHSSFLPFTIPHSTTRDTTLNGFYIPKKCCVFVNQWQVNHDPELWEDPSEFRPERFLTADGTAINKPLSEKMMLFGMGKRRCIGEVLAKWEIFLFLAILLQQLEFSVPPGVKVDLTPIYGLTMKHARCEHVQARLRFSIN

For the compound `C[C@@H]1C[C@H]2[C@@H]3C[C@H](F)C4=CC(=O)C=C[C@]4(C)[C@@]3(F)[C@@H](O)C[C@]2(C)[C@@]1(O)C(=O)COC(=O)C(C)(C)C`, the compound was classed as inactive in [1]. Moreover, the Potency in assay [2] is 0.00124 µM (active); in [4] it was 9.52 µM (active). Further, the Potency result in assay [3], in [5] and in [6] was “inactive” in each case.
Consider `COc1ccc(C(=O)Nc2noc3ccccc23)cc1`, for which the Potency in assay [7] was 39.8 µM (active).
Regarding `CCC(Sc1nc2nccnc2c(=O)n1Cc1ccc(C)cc1)C(=O)NC1CCCCC1` (stereo unspecified), in assay [4], the Potency was 9.52 µM (active).
With `OCC=Cc1ccccc1`, the Potency in assay [4] is 19 µM (active). The result in [8], in assay [9], in [10], in [11], in assay [12] and in assay [13] was inactive. The outcome in assay [14], in [15], in assay [17], in assay [18], in assay [19] and in assay [20] was inactive. Also, the Potency result in [5] and in assay [6] was “inactive” in each case. In assay [16], the max response was 2.25%.
`CC(CCC(=O)O)C1CC[C@H]2C3[C@H](O)C[C@@H]4C[C@H](O)CCC4(C)[C@H]3C[C@H](O)C12C` (stereo partly specified): the Potency result in [4] is “inactive”.
Regarding `S=C(Nc1ccccn1)c1ccccn1`, in assay [7], the Potency is 10.3 µM (active).
